Inconclusive results are not listed. Calls of active or inactive are those of the source. Calls follow the shape of the dose curve; as a rule, active = well fitted inhibition curve with a large enough effect; inconclusive = small, poorly fitted or top-dose-only effect; inactive = flat fitted curve, though single readings scatter.
Assay: Identification of antibody-drug conjugate (ADC) payloads which are substrates of ATP-binding cassette drug efflux transporters: ABCG2-HEK293-R5 cell line
Conditions: ABCG2-HEK293-R5 viability, CellTiter-Glo ATP luminescence, 48 h
Description: Antibody-drug conjugates (ADCs) feature an antibody recognizing a specific protein joined to a potent toxic payload. Numerous antibody-drug conjugates have received FDA approval; however, clinical resistance arises. Resistance mechanisms include decreased expression or mutation of the antibody target, impaired payload release, or increased expression of ATP-binding cassette (ABC) efflux transporters associated with multidrug resistance. We therefore sought to characterize the interaction of ABC multidrug transporters with ADC payloads. We performed a high-throughput screen with 27 common ADC payloads using cells lines expressing ABC transporters P-glycoprotein (P-gp, encoded by ABCB1) or ABCG2 (encoded by ABCG2). Confirmatory assays were also performed using cells transfected to express P-gp, ABCG2, or MRP1 (encoded by ABCC1). Several commonly used ADC payloads were substrates of P-gp, including calicheamicin gamma1, monomethyl auristatin E, DM1, and DM4. All the pyrrolobenzodiazepines tested - SJG136, SGD-1882, SG2057, and SG3199 - were substrates of P-gp, ABCG2, and MRP1. […] These findings highlight the risk of transporter-mediated resistance with certain ADC payloads and underscore the importance of selecting payloads that evade ABC transporter recognition in future ADC development.
HEK-293 cells were transfected with empty vector (pcDNA) or vector containing the human ABCB1 (MDR-19), ABCG2 (R-5), or ABCC1 gene (MRP1) and were maintained in EMEM with 2 mg/mL G418 added to maintain transporter expression. The HeLa derivative KB-3-1 and the P-gp overexpressing KB-8-5-11 subline were maintained in DMEM; KB-8-5-11 additionally received 100 ng/mL colchicine. H460 parental cells were obtained from the Division of Cancer Treatment and Diagnosis Tumor Repository, National Cancer Institute at Frederick, MD and were cultured in RPMI. The ABCG2 expressing subline H460 MX20 was generated by selecting H460 cells in 20 nM mitoxantrone. Media in all cases was supplemented with 10% FBS and 1% penicillin-streptomycin. We explored 27 common ADC payloads, in two orthogonal, paired cell line sets-a drug selected and transfected set for each transporter--to identify substrates of the ABC transporters P-gp and ABCG2. Compounds were sourced from Levena Biopharma (San Diego, CA), Selleck Chem (Houston, TX), ChemieTek (Indianapolis, IN), or Microsource Discovery Systems (Gaylordsville, CT). Screening was performed as previously described. Briefly, cells were plated at a density of 500 cells/well in 1536 well plates with compounds added using a 1536-head pin tool (Kalypsys, San Diego CA). Cells were incubated with cytotoxic drugs and processed with CellTiter Glo reagent (Promega, Madison, WI) to determine viability after 48 hours. P-gp substrates were identified by comparing compound activity between paired sets of low-expressing (sensitive) and over-expressing (resistant) cell lines.

Row | SMILES | Potency
1 | CC(C)(C)OC(=O)Nc1ccc2[nH]c(C(=O)N3C[C@@H](CCl)c4c3cc(O)c3ccccc43)cc2c1 | 33.6 nM (active)
2 | COC(=O)c1cc2c3c(cc(O)c2[nH]1)N(C(=O)c1cc2cc(OC)c(OC)c(OC)c2[nH]1)CC3CCl (stereo not given) | 4.2 nM (active)
3 | CN(C)CCOc1ccc2[nH]c(C(=O)N3C[C@@H](CCl)c4c3cc(O)c3ccccc43)cc2c1 | 1.7 nM (active)
4 | CCN(C(C)=O)[C@H]1CO[C@@H](O[C@H]2[C@H](O[C@H]3C#C/C=C\C#C[C@]4(O)CC(=O)C(NC(=O)OC)=C3/C4=C\CSSSC)O[C@H](C)[C@@H](NO[C@H]3C[C@H](O)[C@H](SC(=O)c4c(C)c(I)c(O[C@@H]5O[C@@H](C)[C@H](O)[C@@H](OC)[C@H]5O)c(OC)c4OC)[C@@H](C)O3)[C@@H]2O)C[C@@H]1OC | 67.1 nM (active)
5 | CCN[C@H]1CO[C@@H](O[C@H]2[C@H](O[C@H]3C#C/C=C\C#C[C@]4(O)CC(=O)C(NC(=O)OC)=C3/C4=C\CSSSC)O[C@H](C)[C@@H](NO[C@H]3C[C@H](O)[C@H](SC(=O)c4c(C)c(I)c(O[C@@H]5O[C@@H](C)[C@H](O)[C@@H](OC)[C@H]5O)c(OC)c4OC)[C@@H](C)O3)[C@@H]2O)C[C@@H]1OC | 3.8 nM (active)

Reference: PubChem BioAssay AID2061323 (National Center for Advancing Translational Sciences (NCATS), 2025)
